Results reported in PubChem BioAssay AID526 (National Center for Advancing Translational Sciences (NCATS), 2006).
Out of some 67,000 compounds screened, fewer than 10 were called active. Calls follow the shape of the dose curve; as a rule, active = well fitted activation curve with a large enough effect (not every such curve was filed as active); inconclusive = small, poorly fitted or top-dose-only effect, or another doubt; inactive = no such curve, though single readings can be large or run the other way. These entries were drawn from the full list.

Experiment: Ubiquitin-GFP Assay
Settings: Ubiquitin-GFP reporter cells, proteasome inhibition, GFP fluorescence, untreated = 0%, 10 µM MG-132 = 100%; series mostly up to 45.9 µM
Source text: NIH Chemical Genomics Center [NCGC]
NIH Molecular Libraries Screening Centers Network [MLSCN]
The ubiquitin-proteasome pathway is present within all eukaryotic cells and plays roles in normal cellular functions and disease-related dysfunction. Proteins are tagged with a poly-ubiquitin chain that targets them for the proteasome, a multimeric protease, that degrades the protein into peptides and free ubiquitin. The proteasome has a key role in regulating cell cycle and growth and is known to control the levels of cyclins and CDK inhibitors as well as tumor suppressor proteins. Additionally, the activation of NF- B is controlled by ubiquitin-labeling and degradation of the inhibitory protein I B . […] With this in mind, proteasome inhibitors such as MG-132 and PS-341 have been used to inhibit tumor cell growth.
A cellular assay for ubiquitin-proteasome function was used to find chemical probes of this pathway. The assay used an ubiquitin-GFP construct expressed in U2OS cells (BioImage). Under basal conditions little GFP can be detected as it is degraded by the proteasome. However, treatment of the cells with a proteasome inhibitor such as MG-132 results in a rise in GFP levels that can be detected in as little as four hours. We used the Acumen-Explorer laser plate cytometer having a 488 nm laser as an excitation light source to detect the GFP. Compounds were screened in 1536-well plates using qHTS with a concentration-titration series range that varied from 46 uM to 2.9 nM.
NCGC Assay Protocol Summary:
Cells (U20S ps 2042) expressing ubiquitin (G76V-GFP) were maintained in DMEM with Glutamax-1 and high glucose, 10% FBS, 1% (v/v) penicillin-streptomycin, 0.5 mg/mL Geneticin (G418). The cells were seeded in 1536-well plates using a solenoid-based dispenser at 700 cells/5ul in DMEM medium with Glutamax-1 and high glucose containing 0.5% FBS, w/o phenol red, 25 mM HEPES. The plates were incubated at 37 °C/5% CO2 overnight. Then 23 nl of MG-132 in DMSO was added to the control wells at a final concentration of 10 uM. Next, 23 nL of library compounds in DMSO were added to the sample wells. The plates were incubated for 4 hrs at 37 °C/5% CO2. Following this incubation the plates were read on the Acumen using a cell object definition of 15 to 100 um in width and depth and a window of Total Intensity of between 77,200 and 2,720,000 FLU to enumerate GFP-expressing cells.
The %Activity was determined from the basal and MG-132 treated control wells. %Activity was determined by normalizing to the difference in signal between basal cells (0% Activity) and cells incubated with 10 uM of the proteasome inhibitor MG-132 (100% Activity). Concentration-response curves were fitted to the signals arising from the GFP fluorescence.
Assay Protocol Summary Table
Sequence Parameter Value Description
2. Time O/N 37C incubation
4. Compound 23 nL Libraries (46 uM to 2.9 nM)
5. Time 4 hr 37C incubation
6. Detector Acumen Total Intensity, GFP fluorescence (488 ex/515 em)
Keywords: NIH Roadmap, MLSCN, MLI, MLSMR, BioImage, proteasome, ubiquitin-GFP, qHTS, NCGC

Activation (GFP accumulation), inactive:
Cc1cc(C(=O)O)c(S(C)(=O)=O)s1, CCn1nnc(NC(=O)c2cc(Cl)c(OC)c(Cl)c2)n1, CCC(c1nnnn1C1CCCC1)N(Cc1cccs1)Cc1cc2cccc(C)c2[nH]c1=O (stereo not drawn), Cc1ccccc1CSc1nnc(-c2ccccn2)n1N, Cn1c(=O)c(CCc2ccccc2)nc2cnc(Nc3ccccc3)nc21, COc1ccccc1CN1CC2(CCN(S(=O)(=O)c3ccccc3)CC2)C1, CC(C)(O/N=C(\C(=O)N[C@@H]1C(=O)N2C(C(=O)[O-])=C(C[n+]3ccccc3)CS[C@@H]12)c1csc(N)n1)C(=O)O, CCc1cc(Br)ccc1NC(=O)C1CCCO1 (stereo not drawn), O=C(O)c1c(Br)c(Br)c(Br)c(Br)c1C1c2ccc(O)cc2Oc2cc(O)ccc21 5.65% [at 9.17 µM], CS(=O)(=O)N1CCC2(CC1)CN(c1ccncc1)C2, NCC(=O)[C@@H](O)[C@H](O)[C@H](O)CO 1.45% [at 9.17 µM], O=C(c1ccco1)N1CCC[C@@]2(CCN(c3ccccc3)C2)C1, Cc1ccc(-c2cc(C(F)(F)F)n3nc(C(=O)N4CCCC4)cc3n2)cc1 6.67% [at 9.17 µM], CC(C)CSC[C@@H]1O[C@H](n2cnc3c(N)nccc32)[C@H](O)[C@@H]1O -1.11% [at 9.17 µM], O=C(Nc1nc2ccc(S(=O)(=O)N3CCCC3)cc2s1)C1CCCO1 (stereo not drawn), O=C(Cn1ccc(=O)[nH]c1=O)Nc1ccc(C(=O)O)c(O)c1 -3.58% [at 9.17 µM], CNc1cc(-c2c(C)noc2C)ncn1, CCOC(=O)c1cc(C)sc1NC(=O)C1CCC1, CC(Sc1sc(=S)sc1SC(C)C(=O)O)C(=O)O (stereo not drawn), CCCOc1ccc(-c2nc(N)n[nH]2)cc1, CC(C)NS(=O)(=O)c1ccc(CCC(=O)N2CCOCC2)cc1, CCOC(=O)c1sc(/N=C/Nc2nc(C)c(C(=O)OCC)s2)nc1C, CCCCCCCCCCCC(=O)O[C@H](CC(=O)O)C[N+](C)(C)C, CC(=O)O[C@]1(C(C)=O)CC[C@@H]2[C@@H]3C=C(C)C4=CC(=O)CC[C@@]4(C)[C@H]3CC[C@]21C, CCCSC1=C(C#N)C(c2ccccc2C)C(C(=O)OC)C(=O)N1 (stereo not drawn), Nc1ccc2[nH]cc(CCC(=O)O)c2c1 -1.62% [at 9.17 µM], Cn1c(NC(=O)c2ccc3c(c2)OCO3)cc(=O)n(C)c1=O, N#CCCn1c(=O)c(-c2cc(F)cc(F)c2)nc2cnc(Oc3ccccc3)nc21, CCCCNc1nc(C)nc2c1nc(-c1ccccc1)n2CCCCN(CC)CC, Cc1ccc(N2CCN(S(=O)(=O)c3ccc(F)cc3)CC2)c(C)c1, CN(Cc1ccco1)c1cc(-c2ccccc2C(F)(F)F)ncn1, COCCn1c(=O)c(CCc2ccccc2)nc2cnc(N3CCNCC3)nc21, CCCCN(CCCC)C(=O)CCS(=O)(=O)c1ccc2c(c1)n(C)c(=O)c(=O)n2C, COc1cccc(-c2cc(NCCc3c[nH]c4ccc(OC)cc34)ncn2)c1, Cc1ccccc1N1CCN(S(=O)(=O)C[C@@]23CC[C@H](C[C@H]2NC(=O)[C@@H](N)CCS(C)(=O)=O)C3(C)C)CC1, O=C(C1CCN(S(=O)(=O)c2cnc[nH]2)CC1)N1CCN(Cc2ccc3c(c2)OCO3)CC1, Nc1cc(OC(=O)c2ccccc2Br)nn1S(=O)(=O)c1ccccc1, CN1[C@@H]2CC[C@H]1CC(NC(=O)c1nn(C)c3ccccc13)C2 (stereo partly drawn), O=C(/C=N/O)Nc1ccccc1, CCOc1ccccc1-n1c(SCC(=O)N2CCCC2)nnc1-c1ccoc1C, CN1CCN(c2ncncc2-c2ccc(C(=O)N(C)C)cc2)CC1, O=C(c1cc(C(F)(F)F)cc(C(F)(F)F)c1)N1CCC2(CCCN(c3ccccn3)C2)CC1, COC(=O)Nc1nc2ccc(Sc3ccccc3)cc2[nH]1, CCOC(=O)C1CCN(C(=O)COc2cc(C)c(Br)c(C)c2)CC1, COCCn1c(=O)c(C)nc2cnc(N(C)C)nc21, Cc1ccc(S(=O)(=O)c2nc(NCCCn3ccnc3)sc2Cl)cc1, COc1ccccc1-c1cc(NCc2cccs2)ncn1, Cc1c(NC(=O)c2cccnc2)c(=O)n(-c2ccccc2)n1C, COc1cccc(N2C(=O)CC(N3CCN(S(=O)(=O)c4ccccc4)CC3)C2=O)c1 (stereo not drawn), Cc1cc(C(F)(F)F)nn1CC(=O)N1CCCC1, CC(=O)N1CCC2(CCCN(Cc3ccc(C#N)cc3)C2)CC1, CC(NC(=O)c1cc(-c2ccccc2)on1)c1ccccc1 (stereo not drawn), N#CCCn1cnc2ccccc21, O=C(CCN1C(=O)c2ccccc2C1=O)Nc1ccncc1, Clc1ccccc1-c1cc(NCCN2CCOCC2)ncn1, CCCS(=O)(=O)N1CCCC(C(=O)NCc2ccco2)C1 (stereo not drawn), COc1ccc(-c2noc(CN(C)S(=O)(=O)c3ccc(C)cc3)n2)cc1, Cc1nc2cnc(Nc3ccccc3)nc2n(C[C@H]2CCCO2)c1=O, COc1ccccc1CNc1cc(-c2ccccc2CN(C)C)ncn1, CCn1c(=N)c(C(=O)NCCCOC)cc2c(=O)n3cccc(C)c3nc21, Oc1ccc(Cn2cc[nH]c2=S)cc1, O=C(Nc1cccc(F)c1)N1CCC2(CC1)CCN(S(=O)(=O)c1ccccc1)CC2, CCOc1ccc(N=NS(=O)(=O)O)cc1 -2.9% [at 9.17 µM], NC(=S)c1ccc(C(N)=S)o1, COc1ccc(CN2CC(C(=O)NCCN3CCN(c4ccccc4F)CC3)CC2=O)cc1 (stereo not drawn), COC(=O)c1ccc2c(c1)S(=O)(=O)NC(=NCCCN1CCOCC1)S2, CN(C(=O)CN(CCO)CC(=O)N(C)C(C)(C)Cc1ccccc1)C(C)(C)Cc1ccccc1, O=C(O)C1=CCCN(CCON=C(c2ccccc2)c2ccccc2)C1
